Consider 40 sequences from the OligoGym collection.
Further: reference of the scale not given here.

The first experiment addresses ATP10B. The experiment in a line: pooled miR-30 sensor sort-seq; sequence = guide strand. The settings on record: shRNA.
TTTATTGCTTTATCAAAGCGGT came in with a sensor-assay potency score (higher = more potent) of -0.352.
Still for that read-out and setting: with TTGAAGAATATCATCTGCCAGT the figure was -0.482; with TTGGTGTAGACAACAATCTCGC, -0.19; with TTTGAGATTAGAGACTTCCCAC, 0.383.
In turn, TTGATGGTGACCCTCTGCCTGG gave a sensor-assay potency score (higher = more potent) of -1.45.
TTTATCTGGAGTTACATCTTTT returned a sensor-assay potency score (higher = more potent) of -0.334.
Same read-out and setting: with TTGACTATCATACTCTTCTGGA the figure was 0.0435.
TAACATGGTGATTTCTCTGTGG gave a sensor-assay potency score (higher = more potent) of 0.162.
Same read-out and setting: as for TCGCTTAGCATTTTCTTGGTGA, the figure is 0.0526.
TAAGGTGAGTTGATTCTCCAGA: the sensor-assay potency score (higher = more potent) worked out at 0.552.
Sequence TTCTTGGTGAGAATACTCGCTG displayed a sensor-assay potency score (higher = more potent) of -0.605.

For another experiment, the target named is ATP13A3. Described as above. Conditions: shRNA.
In the case of TAAAGCTTTAGCTTCTGTGGTT, the sensor-assay potency score (higher = more potent) is -0.122.
The sequence TTGACATGATCCATTCTCCTTA yielded a sensor-assay potency score (higher = more potent) of -0.0274.
TTAATTGCAGCTCTGACACAGG: the sensor-assay potency score (higher = more potent) was determined as 0.0379.
As to TAGACATAGATTTTGGACTTGA, the sensor-assay potency score (higher = more potent) is -0.0415.
The same measure, in the same setting: with TATAACACTGAACAGCTGGAAA the figure was -0.978.
Regarding TTCATCAGTAGTCCTCAGCAGC, the sensor-assay potency score (higher = more potent) is -0.704.
Take TTCGGTTTCATTGTCTACGTGT: the sensor-assay potency score (higher = more potent) was 0.717.
TTCTTCAGTTGCTTCTTCCAGA gave a sensor-assay potency score (higher = more potent) of -0.0869.
The same measure, in the same setting: as for TAGATTTTGGACTTGAAACTGG, the figure is -0.128.
For TTGACGTACAAGAAACACCTTC, the sensor-assay potency score (higher = more potent) came to 0.452.

The next experiment concerns the target ATP2B3. Described as above. Conditions: shRNA.
The sequence TTCCTCACCATGTCGTCCCGGT returned a sensor-assay potency score (higher = more potent) of -0.00689.
For TTGACCAGAAAGATATTCTTGC, the sensor-assay potency score (higher = more potent) is 0.31.
The same measure, in the same setting: as for TTAAACAAGGACATCAGGGAAC, the figure is -0.472; as for TTTGTAAAGCTTGTCTTCCGGG, -0.371; as for TTGACTGCTTCTGCTCAGGGGT, -0.897.
As for TTTTTTTGCATGAAGATGCTGA, the sensor-assay potency score (higher = more potent) was determined as 0.145.
The same measure, in the same setting: as for TTGTAAAGCTTGTCTTCCGGGA, the figure is -0.394; as for TTGAAGAACACAAAGACCCTCA, 0.724.
The same measure, in the same setting: as for TTTATGAACTGAACACAGTTGA, the figure is 0.503.
Still for that read-out and setting: with TTCTTTTGAACTCTTGGCCCTG the figure was -0.519; with TTTTCTTGACAGAGTAAGCTAA, -0.151.
As to TATTGTACATAGACCGGCGTGC, the sensor-assay potency score (higher = more potent) turned out to be 0.677.
Same read-out and setting: as for TTGATCAGAAACTCGGGCGTGG, the figure is 0.126.
Still for that read-out and setting: with TTTCTTGACAGAGTAAGCTAAG the figure was -0.513; with TTAGGCAACTTTATACAGCAGC, -0.477; with TAAAACATATTTATGAACTGAA, -0.383.
On to AAAACAACTACAACCTTGCTAC, for which the sensor-assay potency score (higher = more potent) is -0.0751.
On the same count and under the same terms, as for AAAAAAAACAACTACAACCTTG, the figure is -0.501; as for TGAAACTGCAGGAACTTGGAGA, 0.195.
